# Data as given in PubChem BioAssay (NCI).
# About 83,000 compounds went through this panel and 20% of them were active in at least one assay; those are over-represented in the sample as a whole.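 Treatment: one concentration, 48 hours, 96-well format. Scoring: percent growth, with anything below 10 considered active.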 Unmarked numbers belong to inactive results. Calls of active or inactive are those of the source.
# System: HL-60(TB) leukemia
# Test: NCI-60 one-dose screen, 48 h (100 = growth as untreated, 0 = no growth, -100 = all killed)
# Details: 10 µM unless noted
row,Structure (SMILES),growth
1,CCOC(=O)c1c(C)c2c(n1Cc1ccccc1)CSCC2=O,13.3% [100 µM]
2,COc1ccc(NC(=O)c2sc3nc(C)c(C(=O)/C=C/c4ccccc4)cc3c2N)cc1,24.2%
3,C=C(c1ccc(C(=O)O)c(F)c1)c1cc2c(cc1C)C(C)(C)C=CC2(C)C,86.3%
4,CCN(CC)CCCC(C)N/C(=C1\C(=O)NC(=O)\C1=C(/NC(C)CCCN(CC)CC)c1cccc(OC)c1)c1cccc(OC)c1 (centres undefined),-35.6% (active)
5,CC(C)=CCCC(C)C1=C(O)C(=O)C(C)=CC1=O (centres undefined),-47.1% (active)
6,O=C1Nc2cc(Cl)ccc2Oc2cc(Oc3ccccc3)ccc21,38.6%
7,NCCNc1nc2ccccc2c2c(=O)c3cc(F)cc(Cl)c3sc12,-42.8% (active)
8,NC1(C(=O)N[C@@H](CCO)c2ccc(Cl)cc2)CCN(c2ncnc3[nH]ccc23)CC1,60.7%
9,Cc1ccc(S(=O)(=O)n2cc(-c3csc(-c4cn(C)c5ncccc45)n3)c3ccccc32)cc1,61.9%
10,COC1OC(C(COC(C)=O)OC(C)=O)C(OC(C)=O)C(OC(C)=O)C1OC(C)=O (centres undefined),132%
11,COc1ccc2cc(C3=CC(=O)CCC3)ccc2c1,89.7%
12,Cc1n(Cc2ccc3ccccc3c2)c(Cl)c(Cl)[n+]1Cc1ccc2ccccc2c1,-34.6% (active)
13,CCn1c(O)c(/C=N/NC(=O)C(C)c2ccc(CC(C)C)cc2)sc1=S (centres undefined),-32.5% (active)
14,Cc1cccc(C[C@H](NC(=O)Nc2ccc(Cl)cc2F)C(=O)N[C@@H]2C(=O)N3C[C@H](O)C[C@H]3C(=O)N3CCCC[C@H]3C(=O)N[C@@H](C)C(=O)N3C[C@H](C)C[C@H]3C(=O)O[C@H]2C)c1,6.77% (active)
